# Screening results from PubChem BioAssay.
# DRV1 agonist: GPR32 (DRV1) agonism, beta-arrestin recruitment. O75388. CHO-K1 GPR32 beta-arrestin PathHunter luminescence, 90 min; zero percent set by DMSO-only wells. activation, % at 76.9 µM. 48,000 tested, 2.5% active;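 active = activation of at least 60% and not above a set upper limit, about 1 call in 100 departs from these limits; inconclusive = activation of 40% to 60%, or above that upper limit; inactive = activation under 40%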; also: 0% is about no effect
#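 PathHunter enzyme-fragment complementation, CHO-K1 GPR32 stable line; 2,500 cells/well, overnight attach; cpd 90 min 37 °C 5% CO2; detection reagent 1 h RT; chemiluminescence. DMSO = EC0.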
# SKOV3 invasion: ovarian cancer metastasis inhibition, 3D TME model. SKOV3ip1-GFP adhesion/invasion on 3D omental model, fluorescence. Potency, µM (doses to about 45.8 µM), for inactives: at the top dose activity change, negative = inhibition, actives largely listed as inhibitors. 46,000 tested, 0.1% active. AID 1963576;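 also: potency is read from the fitted curve at half-maximal effect; plate controls were DMSO wells for no effect and tomatine positive control wells for full effect; nearly all actives have a fitted effect of over 65% in size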
#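 qHTS, 4-pt dose (0.36-46 umol/L); SKOV3ip1-GFP, 1,200 cells/well, no FBS; primary omental fibroblast/mesothelial co-culture 48 h pre-grown; 2 h RT + 16 h 37 C; PBS wash, 4% PFA; GFP count 488/509 nm.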
# GALC G270D up: galactocerebrosidase G270D activity enhancement, cell-based; P54803; 45,000 tested, 0.1% active; Potency, µM (series often up to 57.5 µM), actives largely listed as activators; 145M-Twi-hGALC-G270D cells (Twitcher mouse brain line with human GALC G270D), HMU-beta-Gal fluorescence, 48 h; also: potency is read from the fitted curve at half-maximal effect; 0% is about no effect; nearly all actives have a fitted effect of over 65% in size
# Target sequence (P54803 whole entry G286D): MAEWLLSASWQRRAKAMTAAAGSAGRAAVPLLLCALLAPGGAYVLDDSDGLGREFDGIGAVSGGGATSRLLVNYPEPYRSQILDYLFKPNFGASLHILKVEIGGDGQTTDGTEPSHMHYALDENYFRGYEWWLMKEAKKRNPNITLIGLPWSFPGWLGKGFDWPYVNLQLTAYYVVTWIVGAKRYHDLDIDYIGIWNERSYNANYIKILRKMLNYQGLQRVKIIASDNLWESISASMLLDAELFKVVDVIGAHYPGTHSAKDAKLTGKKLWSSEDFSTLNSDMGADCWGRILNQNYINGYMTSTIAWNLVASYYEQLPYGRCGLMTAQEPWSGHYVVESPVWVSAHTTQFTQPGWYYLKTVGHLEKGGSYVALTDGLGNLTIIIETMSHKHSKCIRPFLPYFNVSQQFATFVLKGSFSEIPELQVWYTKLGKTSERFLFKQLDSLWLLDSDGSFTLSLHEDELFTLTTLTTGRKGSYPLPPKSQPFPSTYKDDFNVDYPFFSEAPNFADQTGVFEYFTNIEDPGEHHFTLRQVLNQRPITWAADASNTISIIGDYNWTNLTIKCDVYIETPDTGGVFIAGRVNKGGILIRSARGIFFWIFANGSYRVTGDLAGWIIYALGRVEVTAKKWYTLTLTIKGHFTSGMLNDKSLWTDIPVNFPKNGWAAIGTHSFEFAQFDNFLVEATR
#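 Brain-derived Twitcher mouse 145M-Twi cells stably expressing human GALC-G270D or wild-type GALC, treated live, then residual GALC activity read by fluorescence of HMU-b-Gal substrate (0.1 mM final) in citrate-phosphate buffer pH 5.2 with sodium taurocholate. Signal increase indicates enhancement.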
# p53null 39C tox: selectivity test: cytotoxicity in p53 null cells, nonpermissive temperature | H1299 p53-null (neo) cells, 39C, ATPlite viability, 24 h | Potency, µM (top dose mostly 46.1 µM), inactives show at the highest dose activity, negative = cell killing, usual class: cytotoxic | 55,000 tested, 0.97% active;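 also: potency is read from the fitted curve at half-maximal effect; 0% = DMSO only and -100% = full killing by 100 µM tamoxifen; nearly all actives have a fitted effect of over 50% in size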
#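 H1299 lung cancer cells, p53-null (H1299-neo) or expressing p53 A138V (H1299-p53A138V), were plated overnight at 37C, then exposed to compounds at up to 46 uM for 24 hr at 39C. Viability was read by ATP-based luminescence.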
# p53null 32C tox: kills p53 null cells at the permissive temperature | 55,000 tested, 0.62% active | Potency, µM (titrated, usually from 46.1 µM), for inactives: top-dose activity change, negative = cytotoxicity, actives largely listed as cytotoxic | H1299-neo p53 null cells, ATP luminescence, 24 h, 32C | AID 903;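 also: potency is read from the fitted curve at half-maximal effect; 0% = DMSO only and -100% = full killing by 100 µM tamoxifen; nearly all actives have a fitted effect of over 55% in size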
#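 Overnight 37C seeding (600 cells/well) of H1299-neo preceded a 24 hr, 32C exposure to compounds up to 46 uM. ATP levels, read by luminescence after 20 min at RT, indicated surviving cells.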
# NTMT1 inhibitor: inhibitors of human N-terminal methyltransferase NTMT1. NTMT1 MTase-Glo SAH luminescence, purified enzyme. Potency, µM (top dose mostly 114 µM), inactives show at the top dose activity change, negative = inhibition, most hits filed as inhibitors. 59,000 tested, 2.5% active. AID 1645870;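 also: potency is read from the fitted curve at half-maximal effect; plate controls were DMSO vehicle for no effect and no enzyme for full effect; nearly all actives have a fitted effect of over 65% in size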
# * hit, by the source's call; i = inactive; ? = inconclusive; · = no result shown; ! = repeats disagree; [ ] = another dose, or the depositor's remark. A selection: hits, their analogues and other compounds. The true share with any hit is near 4%. Unless noted, calls follow the shape of the dose curve; as a rule, active = well fitted curve in the direction sought with a large enough effect; inconclusive = small, poorly fitted or top-dose-only effect, or another doubt; inactive = no such curve, though single readings can be large; an effect the other way counts as inactive or inconclusive.
SMILES,DRV1 agonist,SKOV3 invasion,GALC G270D up,p53null 39C tox,p53null 32C tox,NTMT1 inhibitor
CC(C)OC(=O)OCOP(=O)(COC(C)Cn1cnc2c(N)ncnc21)OCOC(=O)OC(C)C (stereo unspecified),·,·,·,·,·,12%
COC1(c2sc3c(N4CCOCC4)nc(-c4cnc(N)nc4)nc3c2C)COC1,·,·,·,·,·,-4%
Cc1ccccc1C(=O)OCc1cc(=O)n2c(C)csc2n1,75*,0%,i,0%,-21%,-11%
Cc1ccc(CNC(=O)c2ccc(-c3nc(CS(=O)(=O)c4ccc(C)cc4)c(C)o3)cc2)cc1,110*,3%,?,11%,1%,?
COCCCNC(=O)c1oc2c(c1C)-c1nn(Cc3cccc(Cl)c3)cc1CC2,-6,0%,i,18µM*,20%,-21%
Cc1c(C(=O)O)oc2c1-c1nn(Cc3ccc(Cl)cc3)cc1CC2,-24,3%,i,-5%,14%,50µM*
CC(Oc1cc(-n2cnc3ccc(CN4CCN(C)CC4)cc32)sc1C(N)=O)c1ccccc1C(F)(F)F (stereo unspecified),·,·,·,·,·,-18%[57.5 µM]
C[C@@]1(c2ncncc2F)NC(=O)c2cc(-c3cn[nH]c3)ccc21,·,·,·,·,·,0%
S=P(N1CC1)(N1CC1)N1CC1,?,-6%,i,·,·,16µM*!
COc1ccc(-c2nc(CNC(=O)Nc3ccccc3)c(C)o2)c(OC)c1,65*,-8%,i,?,-2%,-7%
O=C(Nc1ccc(F)cc1F)c1cc2c(=O)n3ccccc3nc2s1,15,0%,22µM*,15%,7%,1%
O=C(N/N=C/c1cccs1)c1ccc2c(c1)OCO2,·,·,·,-19%[1.84 µM],2.8µM*,·
COc1cccc(CCN2C(=O)c3ccccc3NC2c2ccc(OC)c(COc3c(C)cc(NC(C)=O)cc3C)c2)c1 (stereo unspecified),·,·,·,·,·,16%
CNC(=O)c1ccccc1Nc1nc(Nc2ccc3c(c2OC)CCCC(N2CCN(CCO)CC2)C3)ncc1Cl (stereo unspecified),·,·,·,·,·,-4%[57.5 µM]
O=C(Nc1ccccc1C(=O)Nc1ccc(CCO)cc1)c1ccc([N+](=O)[O-])cc1,·,·,·,·,·,0%[57.5 µM]
COc1cc(/C=C/C(=O)O[C@@H]2O[C@H](CO)[C@@H](O)[C@H](O)[C@H]2O)ccc1O,·,·,·,·,·,-1%[29.8 µM]
O=C(NCCc1ccc(OCC(F)(F)F)c(OCC(F)(F)F)c1)c1cc2sccc2n1Cc1ccccc1,·,·,·,·,·,9%
CN1CCN(C(=O)c2cccc(COc3cc(Cl)ccc3Cl)c2)CC1,·,·,·,-16%,-8%,·
CCOc1ccc(CCNC(=O)CCc2c(C)nc3c(c(C)nn3-c3ccccc3)c2C)cc1OCC,-3,i,i,-8%,-8%,89µM*
CCOc1ccc(NS(=O)(=O)c2ccc3[nH]cc(C(=O)NCc4ccccc4)c(=O)c3c2)cc1,?,i,i,-18%,-8%,0%
C[C@@H](C(=O)Nc1ccc(Cl)cc1)C1CCC(c2ccnc3ccc(F)cc23)CC1 (stereo partly specified),·,·,·,·,·,9%
Cc1ccccc1-c1nc2cc(NC(=O)Cc3ccc(Cl)cc3)ccc2o1,118*,i,i,-19%,-8%,6%
Nc1cc(-c2ccncc2)c[nH]c1=O,37,·,i,·,·,?
CC(C)(C)C1CCc2c(sc(NC(=O)Cn3nnc(-c4ccccc4Cl)n3)c2C#N)C1 (stereo unspecified),89*,i,i,-3%,3%[9.22 µM],7%
O=C(Nc1sc2c(c1C(=O)Nc1cccc(Cl)c1)CCCC2)c1cccs1,-4,i,i,4%,3%,25µM*
SMILES,DRV1 agonist,SKOV3 invasion,GALC G270D up,p53null 39C tox,p53null 32C tox,NTMT1 inhibitor
COc1cc2c(Oc3ccc4[nH]c(C)cc4c3F)ncnc2cc1OCCCN1CCCC1,·,8%,·,·,·,45µM*!
Cc1cc(Nc2cccc(C(F)(F)F)c2)nc2ccc(NC(=O)Cc3ccc(Cl)cc3)cc12,19,i,i,?,3%,14%
N#Cc1ccccc1NC(=O)c1cc2c(=O)n3ccccc3nc2s1,6,4%,?,10%,1%,-8%
O=C(c1ccc(F)cc1)C1CCN(CCn2c(=S)[nH]c3ccccc3c2=O)CC1,68*,·,i,·,·,18%[57.5 µM]
O=C(Nc1cccnc1)c1cccnc1,·,·,·,-15%,-6%,·
CCc1ccc(-n2c(SCC(=O)NC(C)CC)nc3n[nH]c(C)c3c2=N)cc1 (stereo unspecified),-16,i,i,13%,13%,?
CC(=O)Nc1c(C(=O)Nc2cccc(C)c2)nnn1-c1ccc(C)cc1,119*,i,i,2%,2%,3%
COC[C@H](C)Oc1cc(O[C@@H](C)Cc2ccccc2)cc(C(=O)Nc2ccc(C(=O)O)cn2)c1,·,·,·,·,·,10%
CCN(CC)CCOC(=O)c1ccc(NC(=O)c2nn(-c3ccc(C)cc3)c(=O)c3c2c2ccccc2n3C)cc1,-15,?,i,4µM*,6.3µM*,?
Nc1c(-c2ccncc2)cc[nH]c1=O,·,·,·,·,·,79µM*
Cc1ccc(C)c(-n2nnc(C(=O)Nc3ccc(Br)cc3)c2C)c1,26,-5%,i,0%,5%,-10%
O=C(Nc1nnc(-c2cccs2)o1)c1ccc(Cl)cc1,·,·,·,·,·,7%
COC(=O)c1cccc(NC(=O)c2nsc3ccccc23)c1,-22,?,i,7.1µM*,3.2µM*,45µM*
Cc1ccc2ccc3cc(C(=O)N4CCN(c5ccccc5F)CC4)nc3c2[nH]1,-1,-18%,i,-32%,-9%,-1%
COc1cc(OC)c(/C=C2\C(=O)Nc3ccccc32)c(OC)c1,·,·,·,·,·,-3%
